Assay results as given in PubChem BioAssay (NCATS).
For part of these data: Entries with a potency or affinity are not part of this list. The source made the active and inactive calls. No rule for the calls is given here.

Legend:
[1] = Ebola virus entry assay, green fluorescence channel
[2] = Ebola virus entry assay, blue channel fluorescence
[3] = Ebola virus entry assay, ratio channel
[4] = Ebola virus entry assay, green channel fluorescence
[5] = Ebola virus entry assay, reporter ratio channel; Channel type: primary
[6] = Ebola virus entry assay, blue channel (ratio component)

Measured: efficacy
For efficacy in this document: 0% is about no effect.

Brc1c(NC2=NCCN2)ccc2nccnc12
inactive: [1] -28.5% | [2] | [3] | [4] | [5] | [6]

Oc1c(Br)cc(Br)cc1Br
inactive: [1] -9.36% | [2] | [3] | [4] | [5] | [6]

O=C(O)CCCCCCNC1c2ccccc2CCc2ccccc21
inactive: [1] 26.2% | [2] | [3] | [4] | [5] | [6]

c1cc2c(c(N3CCNCC3)c1)OCCO2
inactive: [1] 11.5% | [2] | [3] | [4] | [5] | [6]

Oc1c(I)cc(Cl)c2cccnc12
inactive: [1] 46.4% | [2] | [3] | [4] | [5] | [6]

COc1ccc(CN2CCNCC2)c(OC)c1OC
inactive: [1] 47.4% | [2] | [3] | [4] | [5] | [6]

N[C@@H](Cc1ccc(O)cc1)C(=O)O
inactive: [1] 37.7% | [2] | [3] | [4] | [5] | [6]

COCc1c(C(C)C)nc(C(C)C)c(/C=C/[C@@H](O)C[C@@H](O)CC(=O)O)c1-c1ccc(F)cc1
inactive: [1] 9.5% | [2] | [3] | [4] | [5] | [6]

CS(=O)(=O)c1ccc(-c2cn3ccccc3n2)cc1
inactive: [1] -11.6% | [2] | [3] | [4] | [5] | [6]

Clc1ccccc1-c1nc(-c2ccncc2)no1
inactive: [1] -9.78% | [2] | [3] | [4] | [5] | [6]

CC(=O)[C@@]1(O)CC[C@H]2[C@@H]3CCC4=CC(=O)CC[C@]4(C)[C@H]3CC[C@@]21C
inactive: [1] -9% | [2] | [3] | [4] | [5] | [6]

Cc1ccc2c(Cl)cc(Cl)c(O)c2n1
inactive: [1] -13.1% | [2] | [3] | [4] | [5] | [6]

COCCOC(=O)C1=C(C)NC(C)=C(C(=O)OC/C=C/c2ccccc2)C1c1cccc([N+](=O)[O-])c1 (centres undefined)
inactive: [1] 17.5% | [2] | [3] | [4] | [5] | [6]

OCc1ccccc1O
inactive: [1] -17.7% | [2] | [3] | [4] | [5] | [6]

CCOC(=O)[C@H](CCc1ccccc1)N[C@@H](C)C(=O)N1C(=O)N(C)C[C@H]1C(=O)O
inactive: [1] -14.8% | [2] | [3] | [4] | [5] | [6]

FC(F)(F)C(F)(F)C(F)(F)C(F)(F)C(F)(F)C(F)(F)C(F)(F)C(F)(F)Br
inactive: [1] -14.2% | [2] | [3] | [4] | [5] | [6]

C[C@]12CCC(=O)C=C1CC[C@@H]1[C@@H]2C(=O)C[C@@]2(C)[C@H]1CC[C@]2(O)C(=O)CO
inactive: [1] 28.7% | [2] | [3] | [4] | [5] | [6]

CCc1nnc(NS(=O)(=O)c2ccc(N)cc2)s1
inactive: [1] -8.59% | [2] | [3] | [4] | [5] | [6]

c1ccc2[nH]c(-c3cscn3)nc2c1
inactive: [1] -29.7% | [2] | [3] | [4] | [5] | [6]

Cc1ncc2n1-c1ccc(Cl)cc1C(c1ccccc1F)=NC2
inactive: [1] -12% | [2] | [3] | [4] | [5] | [6]

CC(=O)O[C@H]1C[C@@H]2CC[C@@H]3[C@H](CC[C@@]4(C)[C@H]3C[C@H]([N+]3(C)CCCCC3)[C@@H]4OC(C)=O)[C@@]2(C)C[C@@H]1N1CCCCC1
inactive: [1] -18% | [2] | [3] | [4] | [5] | [6]

Cc1c(F)cc2c(=O)c(C(=O)O)cn3c2c1CCC3C (centres undefined)
inactive: [1] 17.9% | [2] | [3] | [4] | [5] | [6]

N[C@H](C(=O)O)c1ccc(O)cc1
inactive: [1] 11.9% | [2] | [3] | [4] | [5] | [6]

Cc1ncc([N+](=O)[O-])n1C
inactive: [1] 20.2% | [2] | [3] | [4] | [5] | [6]

O=C(O)c1ccc(OCCCOc2ccc(C(=O)O)cc2)cc1
inactive: [1] 11.3% | [2] | [3] | [4] | [5] | [6]

N=C(N)c1ccc(OCCCOc2ccc(C(=N)N)cc2)cc1
inactive: [1] 14.7% | [2] | [3] | [4] | [5] | [6]

O=C(O)/C=C/c1ccc(Cn2ccnc2)cc1
inactive: [1] -14.9% | [2] | [3] | [4] | [5] | [6]

O=C(O)CP(=O)(O)O
inactive: [1] -15.3% | [2] | [3] | [4] | [5] | [6]

COc1ccc([C@@H]2Sc3ccccc3NC(=O)[C@@H]2O)cc1
inactive: [1] -10.4% | [2] | [3] | [4] | [5] | [6]
